We go through 3 compounds from PubChem BioAssay (NCI).

Compounds without any hit were thinned out: in the full panel of roughly 83,000, 20% have a hit.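 The endpoint reported here, percent growth, reads 100 for growth as untreated, 0 for no net growth and -100 for all cells dead.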 Values without a mark were called inactive. Activity calls are given as the source filed them. Rule for the calls: active = growth percent below 10; inactive = the rest.

In this assay the test system is MDA-MB-468 breast. Description: NCI-60 one-dose screen, 48 h (100 = growth as untreated, 0 = no growth, -100 = all killed). Particulars: 10 µM unless noted.
In the case of `OCC(O)c1nc2ccc3[nH]ncc3c2c2c1CCCC2` (stereo not drawn), the growth was -28.1% (active).
As for `Cc1onc2c(-c3ccccc3)n[nH]c(=O)c12`, the figure is 98.3%.
As for `Cc1cccc(NC(=O)Nc2ccc(-n3cnc4cc(-c5ccc(O)cc5)ccc43)cc2)c1`, the figure is 38.4%.
